From PubChem BioAssay AID485270 (The Scripps Research Institute Molecular Screening Center, 2010)
In all, about 330,000 compounds went through this assay and about 5,800 (1.8%) were called active. Cut-off read from the data, not from the text of the source: active = inhibition mostly above about 38% (no sharp cut-off); inactive = mostly below about 40%. This excerpt belongs to a sample that is enriched for actives.

Molecular target: Orexin/Hypocretin receptor type 1 (Homo sapiens) (UniProt O43613)
Sequence (O43613 whole entry, looked up): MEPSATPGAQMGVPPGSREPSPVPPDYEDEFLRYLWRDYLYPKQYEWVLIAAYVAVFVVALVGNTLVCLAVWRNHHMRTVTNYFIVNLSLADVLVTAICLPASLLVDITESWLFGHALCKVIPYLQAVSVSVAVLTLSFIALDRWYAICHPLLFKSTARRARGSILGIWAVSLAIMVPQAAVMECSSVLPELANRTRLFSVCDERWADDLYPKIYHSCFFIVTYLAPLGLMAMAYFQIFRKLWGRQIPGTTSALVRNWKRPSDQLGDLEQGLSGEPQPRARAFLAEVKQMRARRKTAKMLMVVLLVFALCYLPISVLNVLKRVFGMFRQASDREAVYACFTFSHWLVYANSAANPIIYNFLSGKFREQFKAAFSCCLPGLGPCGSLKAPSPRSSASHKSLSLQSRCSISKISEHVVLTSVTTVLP
Experiment: blocks the human orexin 1 receptor (AID 485270);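 note: 0% = agonist challenge alone and 100% = reference antagonist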
Conditions: OX1R-expressing cells, FRET antagonist read-out; at 6.6 µM; hits give high values

| Compound | inhibition |
| --- | --- |
| CCn1c(SCC(=O)c2ccc3ccccc3c2)nnc1-c1cccs1 | 79.6% (active) |
| COc1ccc(C)cc1NC(=O)CCS(=O)(=O)c1cccc2nonc12 | 48.1% (inactive) |
| Cc1noc(C)c1NC(=O)Nc1ccc2c(c1)C(=O)N([C@H](C)CO)C[C@H](C)[C@@H](CN(C)C(=O)Nc1ccccc1)O2 | -3.75% (inactive) |
| CN(CC(=O)NCCc1ccc(S(N)(=O)=O)cc1)CC(=O)Nc1ccc(F)c(F)c1F | -2.07% (inactive) |
| O=C1c2cccc3cccc(c23)C(=O)N1c1cccc(O)c1 | 26.1% (inactive) |
| COc1cc(C(=O)OCc2ccc([N+](=O)[O-])cc2)cc(OC)c1OC | 14.5% (inactive) |
| COc1ccc(N(C)S(=O)(=O)c2cccc3nsnc23)cc1 | 33.6% (inactive) |
| O=C(Nc1ccc2sc3ccccc3c(=O)c2c1)c1ccccc1Cl | 86.1% (active) |
| COc1ccccc1NS(=O)(=O)c1ccc(C)c(C(=O)NNC(=O)c2csc(N3CCOCC3)n2)c1 | 2.72% (inactive) |
| COCCCNC(=S)NC(=O)c1ccc([N+](=O)[O-])cc1 | 89.6% (active) |
| COc1ccccc1N(CC(=O)Nc1ccc(C)cc1Cl)S(=O)(=O)c1cccs1 | 9.45% (inactive) |
| C/C(N)=C(/C#N)C(=O)COC(=O)c1cc(-c2ccc(C)cc2)nc2ccccc12 | 86.7% (active) |
| Nc1ncnc2c1ncn2[C@@H]1O[C@H](CNS(=O)(=O)c2ccc(-c3ccno3)s2)[C@@H](O)[C@H]1O | 6.23% (inactive) |
| Cc1ccc(S(=O)(=O)NC[C@H]2O[C@@H](n3cnc4c(N)ncnc43)[C@H](O)[C@@H]2O)s1 | -6.3% (inactive) |
| CCOC(=O)C1C(c2ccc(Cl)cc2)NC(=S)NC1(O)C(F)(F)F (stereo not drawn) | 2.06% (inactive) |
| O=C(NCCC(=O)N1O[C@@H]2C=C[C@H]1C2)OCC1c2ccccc2-c2ccccc21 | 7.51% (inactive) |
| N#C/C(=C1\CCCN1)c1nc(-c2ccccc2)cs1 | 84.1% (active) |
| CC(=O)c1ccc(NC(=O)C2CCCN2S(=O)(=O)c2cccs2)cc1 (stereo not drawn) | 12% (inactive) |
| c1ccc2c(CCN3CCNC[C@H]3Cc3cccc4ccccc34)cccc2c1 | 3.65% (inactive) |
| O=C(c1cnccn1)N1CCN(S(=O)(=O)c2cccc(Cl)c2)CC1 | 4.72% (inactive) |
| O=C(NCCCCCCNC(=O)NCc1ccco1)NCc1ccco1 | 10.8% (inactive) |
| NS(=O)(=O)c1ccc(CCNC(=O)c2ccc([N+](=O)[O-])cc2[N+](=O)[O-])cc1 | 138% (active) |
| CCOc1ccc(/C=N/NC(N)=S)cc1 | 27.9% (inactive) |
| Cc1ccc(C)c(NC(=O)COC(=O)c2nn(C)c(=O)c3ccccc23)c1 | 4.64% (inactive) |
| COc1ccc(NC(=O)Nc2cccc3cccnc23)cc1 | 40% (active) |
| CN(C(=O)c1cccc(NC(=O)Cc2cccc([N+](=O)[O-])c2)c1)C1CCCCC1 | 10.1% (inactive) |
| O=C(O)c1ccc(NS(=O)(=O)c2cccc3nsnc23)cc1 | 27.3% (inactive) |

| Compound | inhibition |
| --- | --- |
| Cc1ccc2cc(CCNC(=O)c3c(-c4ccccc4Cl)noc3C)c(=O)[nH]c2c1 | 6.94% (inactive) |
| COc1ccc(/C(O)=C2/C(=O)C(=O)N(CCCN(C)C)C2c2ccccc2)cc1OC (stereo not drawn) | 4.51% (inactive) |
| CCOc1ccccc1NC(=O)c1cccnc1 | 13% (inactive) |
| Cc1c(Br)ccc(NC(=O)COc2ccccc2C(N)=O)c1C | 1.89% (inactive) |
| COc1cc(/C=N\Nc2nc(-c3cccs3)c(NC(C)=O)s2)ccc1O | 8.13% (inactive) |
| CC(C)(C)OC(=O)C[C@@H]1C/C=C\C[C@@H](CC(=O)NCCO)C(=O)N[C@H](Cc2c[nH]c3ccccc23)COC1=O | 3.99% (inactive) |
| COc1cc(SC)ccc1C(=O)NNC(=O)C1COc2ccccc2O1 (stereo not drawn) | 9.65% (inactive) |
| C[C@H]1CN([C@@H](C)CO)C(=O)Cc2cc(NS(C)(=O)=O)ccc2O[C@@H]1CN(C)CC1CC1 | 1.83% (inactive) |
| Cc1ccc(C(=O)Nc2ccn(C)n2)cc1 | -1.37% (inactive) |
| Cn1nccc1C(=O)NC1CCCc2c1cnn2-c1ccccc1F (stereo not drawn) | 26.4% (inactive) |
| COc1ccc(/C=C2\SC(=O)N(CCC(=O)NC3CCS(=O)(=O)C3)C2=O)cc1 (stereo not drawn) | 49.4% (active) |
| CC1CCN(C(=O)COC(=O)c2cc(=O)[nH]c3ccccc23)CC1 | 3.71% (inactive) |
| O=C(/C=C/c1ccc([N+](=O)[O-])o1)NNC(=O)c1ccc(F)cc1 | 57.8% (active) |
| C=CCC[C@H](Cc1ccc(F)cc1)C(=O)OC[C@H](C)NC(=O)[C@H](CC=C)CC(=O)N(CCO)Cc1ccccc1 | 17.6% (inactive) |
| CS(=O)(=O)n1nc(-c2ccco2)nc1N | -7.64% (inactive) |
| C=CC[C@@H](CC(=O)NCCO)C(=O)N[C@H](C)COC(=O)[C@@H](CC=C)CC(=O)OC(C)(C)C | 5% (inactive) |
| COc1ccc(C(=O)OCc2cc(=O)n3ccsc3n2)cc1F | 3.7% (inactive) |
| CC(=O)N1CCCc2cc(S(=O)(=O)N3CCCC(C(=O)N4CCN(c5cccc(Cl)c5)CC4)C3)ccc21 (stereo not drawn) | 39.7% (active) |
| NC(=O)Nc1ccc(C(=O)OCC(=O)NC2CCCc3ccccc32)cc1 (stereo not drawn) | 19.8% (inactive) |
| Cc1ccc(Nc2nc(CSc3nnnn3-c3ccccc3)cc(=O)[nH]2)cc1 | 81.8% (active) |
| CC(=O)C[C@H](O)CC(=O)[C@@H]1OC(=O)[C@@H](C)C/C=C\Cc2ccccc21 | 0.77% (inactive) |
| O=C(OCc1ccc([N+](=O)[O-])cc1)c1ccccn1 | 5.7% (inactive) |
| CC(=O)Nc1ccc(S(=O)(=O)NCCC(=O)N2CCN(c3ccccc3Cl)CC2)cc1 | 13.1% (inactive) |
| COC(=O)c1sccc1NC(=O)CSc1ccccc1NS(=O)(=O)c1cc(Cl)ccc1Cl | 60.7% (active) |
| Cc1ccc(C)c(NC(=O)CN(C)C(=O)COc2ccc3ccccc3c2)c1 | 19.9% (inactive) |
| CC(C)=CCN1CCN(Cc2cc3ccccc3[nH]2)CC1CCO (stereo not drawn) | 7.38% (inactive) |
